Compounds with a hit are over-represented: about 4.1% of the library has one in this group of screens.
MEKK2wt PB1 HTS: raises or lowers MEK5 binding to wildtype human MEKK2 PB1 domain; bead flow cytometry, Alexa488-MEK5 binding to MEKK2 WT; actives lie on both sides; binding response (% of control), % at 10 µM; hit rate 1.1% among 290,000; Q9Y2U5; in the data active = binding response below about 67% or above about 130%
CHT inh: human CHT choline transport inhibition; AID 488975; CHT-expressing cells, membrane potential dye, choline response; stronger effect = lower value; hit rate 0.86% among 310,000; Q9GZV3; B-score at 10 µM;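 active = B-score over 3 SD under the library average, and starting fluorescence ratio not unusually high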;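 also: choline stimulus applied at its EC90 after an EC20 pre-addition; B-score computed on integrated fluorescence ratio after choline addition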
CHT PAM: allosterically activates the human high affinity choline transporter. hit rate 0.49% among 310,000. CHT-expressing cells, membrane potential dye, choline EC20; stronger effect = higher value; LV-AA mutant CHT in HEK293 cells. Q9GZV3. AID 488977. B-score at 10 µM;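 active = initial fluorescence not abnormally high and integrated response B-score, plate-corrected, over 3 SD above library mean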
MEKK2 mut-MEK5: signal of MEK5 binding to mutant human MEKK2 PB1 domain. bead flow cytometry, Alexa488-MEK5 binding to MEKK2 mutant. hit rate 0.35% among 290,000. AID 1530. percent response, % at 10 µM; in the data active = percent response above about 24%, passing the limit was not always enough
Mot1-301 SUMO: SUMOylation pathway inhibition by Mot1-301 growth rescue; S. cerevisiae Mot1-301 growth rescue, ATP luminescence, 38.5C; percent above DMSO median, 100 means doubled; growth rescue, % at 18.8 µM; hit rate 1% among 320,000; AID 2716;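 active = every valid replicate shows activation above 250% relative to neutral control wells; inactive = the rest, any valid replicate at or below 250%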
MEKK3 PB1 HTS: MEKK3-MEK5 PB1 interaction, increase or decrease; Q99759; bead-based flow cytometry, Alexa488-MEK5 binding to MEKK3; actives lie on both sides; 0 = blocked by unlabeled MEK5, 100 = vehicle; binding response (% of control), % at 10 µM; hit rate 1.4% among 290,000;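 active = binding response more than 3 SD above or below the average of its plate-row segment, actives on both sides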;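 also: Alexa488 bead fluorescence after subtracting the streptavidin-only scavenger bead signal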
Target sequence (Q99759 whole entry, looked up): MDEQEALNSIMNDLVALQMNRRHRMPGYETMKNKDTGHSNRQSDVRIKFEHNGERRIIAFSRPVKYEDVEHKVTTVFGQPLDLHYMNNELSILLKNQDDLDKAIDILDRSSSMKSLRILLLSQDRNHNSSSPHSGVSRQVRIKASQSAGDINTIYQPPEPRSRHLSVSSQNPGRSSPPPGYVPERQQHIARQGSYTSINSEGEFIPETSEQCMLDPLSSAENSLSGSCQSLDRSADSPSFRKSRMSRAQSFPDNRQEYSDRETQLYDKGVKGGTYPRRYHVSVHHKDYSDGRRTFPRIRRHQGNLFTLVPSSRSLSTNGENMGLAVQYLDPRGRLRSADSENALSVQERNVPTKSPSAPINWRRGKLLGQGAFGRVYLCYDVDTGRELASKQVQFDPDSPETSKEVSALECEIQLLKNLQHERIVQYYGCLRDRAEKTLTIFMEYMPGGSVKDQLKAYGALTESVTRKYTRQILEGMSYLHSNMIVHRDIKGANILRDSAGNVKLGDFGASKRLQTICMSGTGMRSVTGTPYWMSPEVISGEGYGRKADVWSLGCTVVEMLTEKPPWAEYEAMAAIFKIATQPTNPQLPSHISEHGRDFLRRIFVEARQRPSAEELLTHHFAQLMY
MEKK2wt confirm: raises or lowers MEK5 binding to wildtype human MEKK2, retest | bead flow cytometry, Alexa488-MEK5 binding to MEKK2 WT; actives lie on both sides | shares compounds with MEKK3 PB1 HTS | binding response (% of control), % at 10 µM | hit rate 2.4% among 5,900; in the data active = binding response below about 16% or above about 210%; inactive = in between
MEKK2mut confirm: signal of MEK5 binding to mutant human MEKK2, retest; shares compounds with MEKK3 PB1 HTS; bead flow cytometry, Alexa488-MEK5 binding to MEKK2 mutant; percent response, % at 10 µM; hit rate 2% among 5,900; in the data active = percent response mostly above about 71%, no sharp cut-off; inactive = mostly below about 38%;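 also: higher means compound restores mutant binding toward wildtype level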
MEKK3-MEK5 inh: confirmation of inhibitors of MEK5 binding to human MEKK3; shares compounds with MEKK3 PB1 HTS; bead flow cytometry, Alexa488-MEK5 binding to MEKK3; stronger effect = lower value; binding response (% of control), % at 10 µM; hit rate 1.8% among 5,900; AID 1894;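 active = binding response below 72% of control, or above a set upper limit, though filed actives all read lower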
Numbers stand for hits; - = inactive; . = no result given; [ ] = another dose, or the depositor's remark.

SMILES | MEKK2wt PB1 HTS | CHT inh | CHT PAM | MEKK2 mut-MEK5 | Mot1-301 SUMO | MEKK3 PB1 HTS | MEKK2wt confirm | MEKK2mut confirm | MEKK3-MEK5 inh
CCc1ccc(-c2nc(CN3CCC(C(=O)N4CCN(c5ccccc5)CC4)CC3)c(C)o2)cc1 | 152.0 | - | - | - | - | - | - | - | -
O=C(Nc1nnc(-c2ccccc2)o1)c1cc(Cl)sc1Cl | - | - | - | - | - | - | . | . | .
O=C(Nc1ccccc1)N(C1=NCCCCS1)c1cccc2ccccc12 | - | - | - | - | - | 127 | - | - | -
COc1ccc([N+](=O)[O-])cc1N(CC(O)CN(C)C)S(=O)(=O)c1ccc(C)cc1 (stereo not drawn) | - | - | - | - | - | - | . | . | .
COc1ccc(C(=O)C[n+]2cccc(C(N)=O)c2)cc1 | - | - | - | - | - | - | . | . | .
C#CCOCCOCCOCCNc1nc(N2CCN(C(=O)[C@H](CCC(=O)O)n3cc([C@@H](N)CC(N)=O)nn3)CC2)nc(N2CCN(C(=O)[C@H](CCC(=O)O)n3cc([C@@H](N)CC(N)=O)nn3)CC2)n1 | . | . | . | . | - | . | . | . | .
CC(C)c1ccc(C(=O)NC2=NCCS2)cc1 | - | - | - | - | - | - | . | . | .
COc1ccccc1C(=O)CN1C(=O)NC2(CCc3ccccc32)C1=O (stereo not drawn) | . | - | - | . | - | . | . | . | .
CCN(CC)S(=O)(=O)c1ccc(OCC(=O)NCc2ccco2)cc1 | - | - | - | - | . | - | . | . | .
COc1ccc2c(CC(=O)Nc3ccc(OC)nc3)coc2c1 | - | - | - | - | - | - | . | . | .
CN(Cc1ccno1)Cc1cn(Cc2ccccc2)nc1-c1ccc2c(c1)OCO2 | - | - | - | - | - | - | . | . | .
COc1ccc2[nH]c(C(=O)N(C)Cc3ccccc3)c(C)c2c1 | - | - | - | - | - | - | . | . | .
Fc1ccc(CSc2ncnc3scc(-c4ccccc4)c23)cc1 | - | - | - | 52 | - | - | - | - | -
COc1ccc(N2CC(C(=O)Nc3nnc(SCC(=O)NCC4CCCO4)s3)CC2=O)cc1 (stereo not drawn) | - | - | - | - | - | - | . | . | .
Cc1ccc(S(=O)(=O)NCCNS(=O)(=O)c2ccc(C)cc2)cc1 | - | - | - | - | - | - | . | . | .
O=C(c1ccco1)N1CCN(c2ncccn2)CC1 | - | - | - | - | - | - | . | . | .
COc1ccc(Cl)cc1N(CC(=O)N1CCN(Cc2ccccc2)CC1)S(C)(=O)=O | - | - | - | - | - | 125.0 | - | - | -
CCCCN(C)C(=O)Cn1c(=O)oc2cc(S(=O)(=O)N3CC(C)CC(C)C3)ccc21 (stereo not drawn) | - | - | - | - | - | 132 | - | - | -
Cn1c(SCC(=O)Nc2ccccc2)nc2ccccc2c1=O | - | - | - | - | - | - | . | . | .
Cc1nn(C)c2ncc(C(N)=O)c(Oc3cccnc3)c12 | - | - | - | - | - | - | . | . | .
CN1/C(=C\C(=O)COC(=O)c2nccnc2N)C(C)(C)c2ccccc21 | . | - | - | . | - | . | . | . | .
Cc1ccc(S(=O)(=O)NCCc2cccs2)cc1 | - | - | - | - | - | 128.0 | - | - | -
Cc1cc(Nc2cccc(F)c2)nc(NCc2ccccc2)n1 | 142.0 | - | - | - | - | - | - | - | -
COc1ccc(/C=N/NC(=O)CSc2n[nH]c(=O)[nH]c2=O)cc1 | - | - | - | - | - | 74[inhibitor] | - | - | -
CC1(C)CC(=O)N(c2cc(Cl)ccc2Cl)C(=O)C1 | - | - | - | - | - | - | . | . | .
SMILES | MEKK2wt PB1 HTS | CHT inh | CHT PAM | MEKK2 mut-MEK5 | Mot1-301 SUMO | MEKK3 PB1 HTS | MEKK2wt confirm | MEKK2mut confirm | MEKK3-MEK5 inh
O=C(NCC(c1cccs1)N1CCOCC1)c1ccc(Cl)c([N+](=O)[O-])c1 (stereo not drawn) | - | - | - | - | - | - | . | . | .
COc1ccc(-c2oc3ncnc(NCCCN4CCOCC4)c3c2-c2ccc(OC)cc2)cc1 | 138.0 | - | - | - | - | - | - | - | -
CN(C)CCN1C(=O)c2oc3ccc(Cl)cc3c(=O)c2C1c1cccc(Br)c1 (stereo not drawn) | 139.0 | - | - | - | - | 129.0 | - | - | -
c1ccc(COc2ccccc2CNc2nn[nH]n2)cc1 | - | - | - | - | - | 67[inhibitor] | - | - | -
CN(C)CCNC(=O)c1sc2nc(-c3ccccc3)cc(C(F)(F)F)c2c1N | 158 | - | - | - | - | - | - | - | -
Cc1ccc(NC(=O)COc2ccccc2C(=O)Nc2ccccc2)cc1Cl | 146 | - | - | 68 | - | - | - | - | -
CC(=O)c1cccc(NC(=O)NCCc2c[nH]c3ccccc23)c1 | - | - | - | - | - | - | . | . | .
CCN(CC)CCCNC(=O)c1[nH]c2ccccc2c1Sc1ccc(Cl)cc1 | 163 | - | - | 38 | - | - | - | - | -
O=c1cc(CN2CCN(c3cccc(C(F)(F)F)c3)CC2)nc2sccn12 | - | - | - | - | - | - | . | . | .
C=CCNC(=S)/N=c1/ccccn1CCC | - | - | - | - | - | 75[inhibitor] | - | - | -
N#C/C(=C/c1ccc(N2CCCCCC2)o1)c1ccc(Cl)cc1 | - | - | - | 98.0 | - | - | - | - | -
COc1ccc(C)cc1S(=O)(=O)N1c2ccccc2CC1C (stereo not drawn) | - | - | - | - | - | - | . | . | .
CCOc1cc(N2CCOCC2)c(OCC)cc1NC(=O)Cc1ccccc1OC | - | - | - | - | - | - | . | . | .
Cc1ccc2cc(C#N)c(SCC(=O)NCc3ccco3)nc2c1 | 2.0[inhibitor] | - | - | - | - | 2.0[inhibitor] | - | - | -
CC(C)C(NC(=S)NCc1ccccc1)C(=O)O (stereo not drawn) | 43[inhibitor] | - | - | - | - | 34[inhibitor] | - | - | -
COc1cc(/C=N/NC(=O)c2cc3ccccc3cc2O)ccc1OCCN1CCCCC1 | 229 | - | - | - | - | - | 207 | 82 | -
Cc1ccc(C(c2nnnn2C2CCCC2)N2c3ccccc3CC2C)cc1 (stereo not drawn) | - | - | - | - | - | - | . | . | .
O=C(COC(=O)CCN=C1NS(=O)(=O)c2ccccc21)NNC(=O)c1ccc(Cl)cc1 | . | . | . | . | - | . | . | . | .
CC(Oc1ccc2c3c(c(=O)oc2c1)CCCC3)C(=O)NCC1CCC(C(=O)O)CC1 (stereo not drawn) | - | - | - | - | - | - | . | . | .
COc1ccc(/C=N\NC(=O)CNC(=O)C(c2ccccc2)c2ccccc2)cc1[N+](=O)[O-] | - | - | - | - | - | 143.0 | - | - | -
COc1ccc(NC(=O)c2ccc(F)c(F)c2)c2ccccc12 | - | - | - | - | - | - | . | . | .

Bioassay records deposited in PubChem by several laboratories.
